Consider 29 compounds from PubChem BioAssay (NCATS).

Test [1] is described as follows: Primary qHTS for inhibitors of nuclear receptor binding SET domain protein 2 (NSD2) in an isogenic RCH-ACV NSD2 p.E1099K mutant (9B) (AID 1645876). A general note: In qHTS, concentration-response curves come from the screen itself.
Test [2] in a line: Primary qHTS for inhibitors of nuclear receptor binding SET domain protein 2 (NSD2) in an RCH-ACV wild type WT cells (2C) (AID 1645877).

Structures are written as SMILES. Inconclusive results are not listed. Values without a mark were called inactive. Active and inactive are the calls of the source. Calls come from the whole dose curve; as a rule, active = well fitted curve in the direction sought with a large enough effect; inconclusive = small, poorly fitted or top-dose-only effect, or another doubt; inactive = no such curve, though single readings can be large; an effect the other way counts as inactive or inconclusive.
% is set by controls: 0 for no effect and ±100 for the full control effect; potency is the fitted concentration of half-maximal effect.
Note: nearly all actives have a fitted effect of over 70% in size.

With `CC/C=C\[C@H](O)[C@H](O)C1=C(C)C(=O)[C@]2(O1)C(=O)N[C@@](OC)(C(=O)c1ccccc1)[C@@H]2O`, the Potency entry in test [1] and in test [2] was “inactive” in each case.

With `CC(=O)N1CCc2ccc(O)c(OC3OC(COC4OCC(O)(CO)C4O)C(O)C(O)C3O)c2C1Cc1ccc(O)cc1` (stereo not drawn), the Potency result in test [1] and in test [2] was “inactive” throughout.

Turning to `CC(O)/C=C/C1OC(=O)CC1Nc1ccc(C(=O)O)cc1` (stereo not drawn), the Potency result in test [1] and in test [2] was “inactive” throughout.

With `C=C1CC[C@@H]2[C@](C)(CO[C@@H]3O[C@H](CO)[C@@H](O)[C@H](O)[C@H]3O)[C@H](O)CC[C@@]2(C)[C@@H]1C/C=C1/C(=O)OC[C@H]1O`, the Potency entry in test [1] and in test [2] was “inactive” each time.

With `CC(C)(O[C@@H]1O[C@H](CO)[C@@H](O)[C@H](O)[C@H]1O)C(OC(=O)/C=C\c1ccc(O)cc1)C(=O)OCc1ccc(O[C@@H]2O[C@H](CO)[C@@H](O)[C@H](O)[C@H]2O)cc1` (stereo partly drawn), the Potency result in test [1] and in test [2] was “inactive” in each case.

As for `CCn1cc(NC(=S)Nc2cc(Cl)ccc2OC)c(C(N)=O)n1`, the Potency result in test [1] and in test [2] was “inactive” in each case.

`C/C=C1\[C@H](O[C@@H]2O[C@H](CO)[C@@H](O)[C@H](O)[C@H]2O)OC=C(C(=O)OC)[C@H]1CC(=O)O`: the Potency result in test [1] and in test [2] was “inactive” in each case.

Consider `COc1c2c(cc3c1-c1c(cc4c(c1OC)OCO4)CC(C)C(C)C3)OCO2` (stereo not drawn), for which the Potency result in test [1] and in test [2] was “inactive” throughout.

For `CC1C=CC2CCCCC2C1CCC1CC(O)CC(=O)O1` (stereo not drawn), the Potency entry in test [1] and in test [2] was “inactive” throughout.

Take `C=CC(C)(C)c1[nH]c2ccccc2c1C[C@@H]1NC(=O)[C@H](Cc2c[nH]c3ccccc23)NC1=O`: the Potency entry in test [1] and in test [2] was “inactive” in each case.

Regarding `CNC12CC3C[C@@](C)(C1)C[C@](C)(C3)C2`, the Potency result in test [1] and in test [2] was “inactive” in each case.

Turning to `CC1CCC2C(C(=O)O)=COC(O[C@@H]3O[C@H](CO)[C@@H](O)[C@H](O)[C@H]3O)C12` (stereo partly drawn), the Potency result in test [1] and in test [2] was “inactive” each time.

In the case of `CC1(C=O)CC[C@]2(C(=O)O[C@@H]3O[C@H](CO)[C@@H](O)[C@H](O)[C@H]3O)CC[C@]3(C)C(=CCC4[C@@]5(C)C[C@H](O)[C@H](O[C@@H]6OC[C@@H](O)[C@H](O)[C@H]6O)[C@@](C)(CO)C5CC[C@]43C)C2C1` (stereo partly drawn), the outcome in test [1] was “inactive [at 9.23 µM]”. In addition, the activity change, negative = cell killing in test [2] is -3.33% [at 9.23 µM].

As for `C=C(C)C(=O)O[C@H]1C[C@@](C)(O)C(=O)CC(O)/C(C)=C\[C@H]2OC(=O)C(=C)[C@H]12` (stereo partly drawn), the Potency was 4010 nM (active) in test [1] and 1270 nM (active) in test [2].

For the compound `C=C1C(=O)O[C@H]2C1[C@H](OC(=O)/C(=C/CO)COC(=O)/C(C)=C/CO)CC(=C)[C@@H]1CC(=O)[C@@H](C)[C@@H]12` (stereo partly drawn), the Potency in test [1] was 3550 nM (active); in test [2], 1780 nM (active).

In the case of `O=C(O)c1cc(I)ccc1NC(=O)[C@H](Cc1ccccc1)NCc1ccccc1`, the Potency result in test [1] and in test [2] was “inactive” each time.

In the case of `CC(=O)C12OC(C)(C)OC1CC1C3CCC4=CC(=O)C=CC4(C)C3(F)C(O)CC12C` (stereo not drawn), the Potency result in test [1] was “inactive”. Also, in test [2], the Potency is 6.5 nM (active).

For the compound `C=C(C(=O)O)C1CCC2(C)CCC(O)C(C)(O)C2C1` (stereo not drawn), the Potency result in test [1] and in test [2] was “inactive” each time.

In the case of `C[C@@H]1C(=O)O[C@H](C)[C@H]1CC(=O)[C@](C)(O)[C@H]1CC[C@@]2(O)C3=CC(=O)[C@@H]4C[C@@H](O)[C@@H](O)C[C@]4(C)C3CC[C@]12C` (stereo partly drawn), the Potency result in test [1] and in test [2] was “inactive” throughout.

On to `C=CC[C@]12C[C@@H](OC)C(=O)C(OC)=C1O[C@@H](c1cc(OC)c3c(c1)OCO3)[C@@H]2C`, for which the Potency result in test [1] and in test [2] was “inactive” in each case.

On to `COC(=O)c1cc(OC)c(O[C@@H]2O[C@@H](C)[C@H](O)[C@@H](O)[C@H]2O)c(OC)c1`, for which the Potency result in test [1] and in test [2] was “inactive” in each case.

For `COC(=O)C12C(=O)C(C)=C(O)C1(C)C(C)=CC1C3(CO)CCC(O)C(C)(C)C3CCC12C` (stereo not drawn), the Potency result in test [1] and in test [2] was “inactive” each time.

In the case of `COc1ccc(N(C)c2nc(C)nc3ccccc23)cc1`, the Potency in test [1] is 13.2 nM (active); in test [2], 11.8 nM (active).

`CC1CCC23COC(=O)C2=CC(O)CC3C1(C)CCC1=CC(O)OC1=O` (stereo not drawn): the Potency result in test [1] and in test [2] was “inactive” throughout.

In the case of `CC[C@]12C=CCN3CC[C@@]4(c5cc([C@@]6(C(=O)OC)C[C@H]7C[C@@H](C(C)(F)F)CN(Cc8c6[nH]c6ccccc86)C7)c(OC)cc5N(C)[C@H]4[C@@](O)(C(=O)OC)[C@@H]1OC(C)=O)[C@@H]32`, the Potency in test [1] is 139 nM (active); in test [2], 87.9 nM (active).

With `C/C=C/c1ccc(O[C@@H]2O[C@H](CO)[C@@H](O)[C@H](O)[C@H]2O)c(OC)c1`, the Potency entry in test [1] and in test [2] was “inactive” in each case.

With `C/C=C/C=C/C(O)=C1\C(O)=C(C)C(=O)[C@@]2(C)OC(=O)[C@@](C)(NC(=O)/C=C/C(=O)O)[C@@H]12`, the Potency entry in test [1] and in test [2] was “inactive” in each case.

`CC(=O)OC1C[C@@]2(C)[C@@H](CC[C@@H](C)[C@]23Cc2c(O)cc4c(c2O3)CNC4=O)C(C)(C)[C@@H]1O` (stereo partly drawn): the Potency entry in test [1] and in test [2] was “inactive” throughout.

In the case of `C/C(=C\CCC1(C)C2CCC(C2)C1(C)O)C(=O)O` (stereo not drawn), the Potency result in test [1] and in test [2] was “inactive” each time.
